Data published in the supplement of paper PMC11001985.
Unmarked numbers belong to inactive results.

Each target was assayed with C#CCNC(=O)CCSSCCC(=O)NCCc1ccc(C=O)c(C=O)c1 (assay: lysine labeling ratio R10:1 (500 µM / 50 µM probe), SILAC-ABPP in living cells; higher = lower intrinsic lysine reactivity toward the probe, active = 2 or less). Conditions: HeLa; probe concentrations 500 vs 50 µM.
Summary of the method: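 Living SILAC light and heavy HeLa cells in PBS at room temperature were treated with an alkyne-tagged, disulfide-linked lysine probe at 50 µM or 500 µM, with forward and reverse label swaps. The mixed lysates were clicked to biotin-azide, digested with trypsin, captured on neutravidin, released with DTT, alkylated and run by LC-MS/MS on a TIMS-TOF Pro. R for each lysine is the filtered median high-probe/low-probe MS1 peptide ratio, taken again as the median over forward and reverse replicates. Any value above 20 is set to 20.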

Chain of UniProt Q15149 (Q15149 whole entry): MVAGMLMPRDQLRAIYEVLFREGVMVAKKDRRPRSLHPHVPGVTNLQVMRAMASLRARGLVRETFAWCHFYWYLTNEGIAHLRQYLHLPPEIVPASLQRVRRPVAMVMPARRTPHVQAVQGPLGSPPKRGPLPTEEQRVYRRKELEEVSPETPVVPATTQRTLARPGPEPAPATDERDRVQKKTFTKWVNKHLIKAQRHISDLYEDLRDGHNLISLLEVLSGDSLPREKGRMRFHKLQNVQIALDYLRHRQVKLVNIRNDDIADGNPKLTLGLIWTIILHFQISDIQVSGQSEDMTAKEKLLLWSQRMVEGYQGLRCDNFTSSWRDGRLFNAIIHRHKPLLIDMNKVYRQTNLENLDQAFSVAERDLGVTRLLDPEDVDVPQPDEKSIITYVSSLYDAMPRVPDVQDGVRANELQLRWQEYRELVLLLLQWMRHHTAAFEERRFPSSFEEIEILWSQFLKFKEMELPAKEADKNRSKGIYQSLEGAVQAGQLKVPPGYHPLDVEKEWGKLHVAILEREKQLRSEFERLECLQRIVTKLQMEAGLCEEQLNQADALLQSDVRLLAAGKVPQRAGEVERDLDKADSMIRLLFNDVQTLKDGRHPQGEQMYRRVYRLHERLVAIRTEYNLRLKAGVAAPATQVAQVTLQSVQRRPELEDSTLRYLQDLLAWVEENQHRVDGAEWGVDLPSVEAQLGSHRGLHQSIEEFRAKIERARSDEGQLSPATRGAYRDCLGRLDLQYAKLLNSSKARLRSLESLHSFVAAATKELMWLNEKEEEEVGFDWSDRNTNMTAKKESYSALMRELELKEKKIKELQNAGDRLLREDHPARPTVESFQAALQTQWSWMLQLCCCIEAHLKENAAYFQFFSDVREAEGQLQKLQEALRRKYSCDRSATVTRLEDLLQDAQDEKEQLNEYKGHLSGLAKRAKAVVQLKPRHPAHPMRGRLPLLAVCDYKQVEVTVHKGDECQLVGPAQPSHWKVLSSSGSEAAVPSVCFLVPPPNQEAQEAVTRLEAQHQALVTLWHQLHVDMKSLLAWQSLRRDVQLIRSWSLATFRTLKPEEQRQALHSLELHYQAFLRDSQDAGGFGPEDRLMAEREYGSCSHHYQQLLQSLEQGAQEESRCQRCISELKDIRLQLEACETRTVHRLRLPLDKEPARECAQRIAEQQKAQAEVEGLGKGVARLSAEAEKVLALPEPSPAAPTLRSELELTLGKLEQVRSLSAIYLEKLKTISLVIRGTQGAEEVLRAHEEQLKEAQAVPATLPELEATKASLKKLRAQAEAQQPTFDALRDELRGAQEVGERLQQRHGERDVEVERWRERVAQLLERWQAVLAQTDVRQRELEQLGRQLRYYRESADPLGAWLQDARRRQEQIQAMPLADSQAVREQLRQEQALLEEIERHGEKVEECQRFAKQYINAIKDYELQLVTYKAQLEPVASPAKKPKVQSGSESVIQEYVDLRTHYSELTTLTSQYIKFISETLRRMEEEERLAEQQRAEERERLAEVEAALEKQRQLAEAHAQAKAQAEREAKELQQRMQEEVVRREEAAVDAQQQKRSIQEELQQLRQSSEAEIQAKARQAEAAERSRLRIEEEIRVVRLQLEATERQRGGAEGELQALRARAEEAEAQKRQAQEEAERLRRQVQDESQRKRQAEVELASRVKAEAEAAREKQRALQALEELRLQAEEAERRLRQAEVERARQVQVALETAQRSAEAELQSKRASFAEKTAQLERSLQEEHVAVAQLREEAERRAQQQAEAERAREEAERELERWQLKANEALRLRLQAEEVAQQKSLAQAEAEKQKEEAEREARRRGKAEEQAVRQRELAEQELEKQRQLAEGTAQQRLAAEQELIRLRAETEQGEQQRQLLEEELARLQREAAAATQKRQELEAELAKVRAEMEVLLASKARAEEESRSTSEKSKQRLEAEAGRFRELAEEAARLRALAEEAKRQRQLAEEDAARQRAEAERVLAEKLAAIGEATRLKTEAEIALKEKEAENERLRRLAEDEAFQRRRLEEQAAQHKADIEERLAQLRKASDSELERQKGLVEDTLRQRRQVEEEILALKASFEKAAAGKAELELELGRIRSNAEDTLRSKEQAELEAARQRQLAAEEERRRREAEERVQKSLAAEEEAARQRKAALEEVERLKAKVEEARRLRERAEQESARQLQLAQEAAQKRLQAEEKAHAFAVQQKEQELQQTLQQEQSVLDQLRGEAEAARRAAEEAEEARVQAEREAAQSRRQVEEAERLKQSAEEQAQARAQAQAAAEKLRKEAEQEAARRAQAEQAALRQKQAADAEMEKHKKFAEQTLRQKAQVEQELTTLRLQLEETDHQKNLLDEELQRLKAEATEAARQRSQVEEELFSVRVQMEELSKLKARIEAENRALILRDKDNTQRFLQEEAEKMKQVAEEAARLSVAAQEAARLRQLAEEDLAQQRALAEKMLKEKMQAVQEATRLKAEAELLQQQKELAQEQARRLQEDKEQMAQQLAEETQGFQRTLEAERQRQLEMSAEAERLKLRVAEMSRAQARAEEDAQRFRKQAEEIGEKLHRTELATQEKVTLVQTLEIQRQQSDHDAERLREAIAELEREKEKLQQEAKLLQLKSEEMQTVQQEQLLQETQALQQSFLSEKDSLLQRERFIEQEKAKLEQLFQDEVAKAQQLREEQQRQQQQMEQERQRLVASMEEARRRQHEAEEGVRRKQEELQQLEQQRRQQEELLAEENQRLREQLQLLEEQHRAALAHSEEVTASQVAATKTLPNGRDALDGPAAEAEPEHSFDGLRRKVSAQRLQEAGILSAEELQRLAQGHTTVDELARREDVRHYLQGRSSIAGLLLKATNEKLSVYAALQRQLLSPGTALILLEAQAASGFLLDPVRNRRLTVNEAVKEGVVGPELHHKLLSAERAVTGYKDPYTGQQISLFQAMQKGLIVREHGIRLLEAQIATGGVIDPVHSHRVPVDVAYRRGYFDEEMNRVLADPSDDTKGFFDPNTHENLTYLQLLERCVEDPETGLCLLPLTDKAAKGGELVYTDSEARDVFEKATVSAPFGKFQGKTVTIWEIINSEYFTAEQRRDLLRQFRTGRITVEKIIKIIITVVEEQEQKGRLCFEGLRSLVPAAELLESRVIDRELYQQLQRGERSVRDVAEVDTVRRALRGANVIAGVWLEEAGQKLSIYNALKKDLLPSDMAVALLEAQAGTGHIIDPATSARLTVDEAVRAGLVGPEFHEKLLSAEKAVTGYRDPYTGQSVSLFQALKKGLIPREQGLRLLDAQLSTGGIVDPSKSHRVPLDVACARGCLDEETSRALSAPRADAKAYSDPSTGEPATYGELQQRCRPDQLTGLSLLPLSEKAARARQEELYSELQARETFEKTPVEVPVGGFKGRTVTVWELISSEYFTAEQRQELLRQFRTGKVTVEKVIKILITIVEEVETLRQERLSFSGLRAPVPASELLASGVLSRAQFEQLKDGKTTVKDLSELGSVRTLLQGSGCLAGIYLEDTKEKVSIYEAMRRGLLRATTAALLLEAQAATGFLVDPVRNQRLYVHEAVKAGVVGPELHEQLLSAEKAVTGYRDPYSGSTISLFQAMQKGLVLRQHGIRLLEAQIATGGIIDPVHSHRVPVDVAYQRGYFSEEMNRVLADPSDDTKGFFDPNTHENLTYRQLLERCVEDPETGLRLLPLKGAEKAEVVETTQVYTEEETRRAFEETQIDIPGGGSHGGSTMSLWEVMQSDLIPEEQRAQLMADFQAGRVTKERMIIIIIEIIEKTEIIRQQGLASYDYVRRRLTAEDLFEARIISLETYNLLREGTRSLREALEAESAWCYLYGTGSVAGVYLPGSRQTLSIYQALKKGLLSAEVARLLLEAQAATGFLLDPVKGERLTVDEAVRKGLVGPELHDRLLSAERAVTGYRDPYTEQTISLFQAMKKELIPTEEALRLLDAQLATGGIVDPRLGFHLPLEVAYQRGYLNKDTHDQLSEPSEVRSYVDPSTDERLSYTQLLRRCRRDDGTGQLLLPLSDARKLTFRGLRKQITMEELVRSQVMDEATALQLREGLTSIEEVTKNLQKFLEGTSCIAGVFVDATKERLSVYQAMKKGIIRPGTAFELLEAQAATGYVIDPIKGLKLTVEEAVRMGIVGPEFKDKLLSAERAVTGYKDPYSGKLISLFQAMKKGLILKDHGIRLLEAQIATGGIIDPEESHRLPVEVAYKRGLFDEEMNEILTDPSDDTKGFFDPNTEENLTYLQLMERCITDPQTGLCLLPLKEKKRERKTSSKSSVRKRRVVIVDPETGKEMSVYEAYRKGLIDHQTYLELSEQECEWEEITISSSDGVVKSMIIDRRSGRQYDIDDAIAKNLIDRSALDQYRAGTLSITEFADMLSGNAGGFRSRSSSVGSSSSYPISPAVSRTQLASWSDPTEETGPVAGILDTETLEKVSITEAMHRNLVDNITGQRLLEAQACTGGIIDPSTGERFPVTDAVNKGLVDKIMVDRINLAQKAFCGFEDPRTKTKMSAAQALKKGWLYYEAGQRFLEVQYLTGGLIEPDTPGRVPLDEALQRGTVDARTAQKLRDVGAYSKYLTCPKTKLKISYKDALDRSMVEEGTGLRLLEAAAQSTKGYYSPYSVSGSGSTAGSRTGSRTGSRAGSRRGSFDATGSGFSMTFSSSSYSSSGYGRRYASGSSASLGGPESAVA
Chain of UniProt Q14165 (Q14165 whole entry): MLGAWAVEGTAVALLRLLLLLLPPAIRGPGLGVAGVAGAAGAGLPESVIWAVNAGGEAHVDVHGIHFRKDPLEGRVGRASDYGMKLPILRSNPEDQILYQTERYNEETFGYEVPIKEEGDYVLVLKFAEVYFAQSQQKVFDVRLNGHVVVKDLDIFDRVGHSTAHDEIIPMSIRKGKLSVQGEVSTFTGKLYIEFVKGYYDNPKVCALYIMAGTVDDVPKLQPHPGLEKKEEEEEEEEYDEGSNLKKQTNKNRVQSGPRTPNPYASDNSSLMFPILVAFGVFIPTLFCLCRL
Chain of UniProt P61604 (P61604 whole entry): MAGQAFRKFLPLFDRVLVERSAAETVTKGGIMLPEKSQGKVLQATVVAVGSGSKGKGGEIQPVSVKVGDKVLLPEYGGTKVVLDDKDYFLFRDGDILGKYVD

Target	lysine labeling ratio R10:1
HSPA8 (lysine site: K257) (UniProt P11142)	3.1
G6PD (lysine site: K360) (UniProt P11413)	2.07
UniProt P18859 (lysine site: K105)	3.04
SPTAN1 (lysine site: K1759) (UniProt Q13813)	4.65
AHNAK (lysine site: K5443) (UniProt Q09666)	0.97 (active)
UniProt Q15149 (lysine site: K1921)	1.36 (active)
UniProt O60462 (lysine site: K547)	4.2
NLRX1 (lysine site: K301) (UniProt Q86UT6)	2.38
LDLR (lysine site: K603) (UniProt P01130)	1.19 (active)
UniProt Q9NYQ6 (lysine site: K1830)	0.925 (active)
MLEC (lysine site: K69) (UniProt Q14165)	1.64 (active)
MYH9 (lysine site: K1024) (UniProt P35579)	1.84 (active)
IMPDH2 (lysine site: K134) (UniProt P12268)	2.5
LNPEP (lysine site: K624) (UniProt Q9UIQ6)	0.72 (active)
HSPE1 (lysine site: K86) (UniProt P61604)	1.85 (active)
RTN4 (lysine site: K1066) (UniProt Q9NQC3)	3.4
ROBO1 (lysine site: K733) (UniProt Q9Y6N7)	5.78
ITGB1 (lysine site: K72) (UniProt P05556)	1.91 (active)
HSD17B10 (lysine site: K105) (UniProt Q99714)	2.63
UniProt Q6NZI2 (lysine site: K265)	4.28
FLNA (lysine site: K2607) (UniProt P21333)	6.14
FASN (lysine site: K41) (UniProt P49327)	0.712 (active)
WNT5A (lysine site: K208) (UniProt P41221)	2.67
